The values below come from PubChem BioAssay (NCATS).

In assay [1] the test system is Zika virus NS2B-NS3 protease (linked construct). Briefly: Primary screen NINDS Rhodamine qHTS for Zika virus inhibitors (AID 1347160). Further: nearly all actives have a fitted effect of over 55% in size. Put shortly: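 Aprotinin served as in-plate control. Conditions: 25 nM linked NS2B-NS3, pH 8.0 Tris buffer, titrated compounds, 15 min preincubation and 15 min reaction with 1.5 microM Rhod110 substrate at room temperature.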
On the technique in general: qHTS replaces the single test concentration by a dilution series.

Assay [2] has as its target Calcium and integrin-binding protein 1 (Homo sapiens) (UniProt Q99828). Briefly: Primary qHTS for Identification of Calcium Integrin Binding Protein 1 (CIB1) Competitor (AID 1508620).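 Further: GST tagged CIB1 binding a fluorescein labelled alphaIIb integrin peptide tracer; top concentration of the series differs between compounds; on the % scale 0 is the no-effect control and ±100 the full control effect.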 Put shortly: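 CIB1-GST (1 uM final) and compound incubated 15 min at room temperature before adding FITC-alphaIIb peptide tracer (100 nM final). Competition for binding read by fluorescence polarization (ex 480, em 540) after another 15 min at room temperature.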

Assay [3] can be described thus: Primary qHTS for inhibitors of nuclear receptor binding SET domain protein 2 (NSD2) in an isogenic RCH-ACV NSD2 p.E1099K mutant (9B) (AID 1645876). Further: nearly all actives have a fitted effect of over 70% in size. Further: potency means the concentration at half of the fitted maximal effect. On activity change, negative = viability loss: on the % scale 0 is the no-effect control and ±100 the full control effect.
Assay [4] in a line: Primary qHTS for inhibitors of nuclear receptor binding SET domain protein 2 (NSD2) in an RCH-ACV wild type WT cells (2C) (AID 1645877). Further: potency means the concentration at half of the fitted maximal effect; nearly all actives have a fitted effect of over 70% in size.
The target in assay [5] is Glutathione peroxidase 1 (Homo sapiens) (UniProt P07203). The assay is described as follows: Primary qHTS Assay for Inhibitors of Recombinant Selenoprotein Glutathione Peroxidase 1 (GPX1) (AID 1845191). Further: nearly all actives have a fitted effect of over 65% in size. Put shortly:
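NADPH consumption tracked by fluorescence at 340/450 nm between t=0 and t=15 min, room temperature. Final mix: 10 nM GPX1, 100 nM glutathione reductase, 1 mM GSH, 0.5 mM NADPH, 0.5 mM cumene hydroperoxide, 0.01% BSA; 30 min compound–enzyme preincubation.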

Assay [6] concerns the target Luciferin 4-monooxygenase (Photinus pyralis) (UniProt P08659). Briefly: Primary firefly luciferase (FLuc) qHTS assay for identification of artifact compounds. (AID 1845220). Further: nearly all actives have a fitted effect of over 60% in size. Put shortly:
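FLuc 10 nM; luciferin 10 uM; ATP 10 uM; Tris-acetate pH 7.6, Mg-acetate 10 mM; 15 min RT preincubation; 5 min reaction; luminescence.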

Assay [7] relates to Nanoluciferase (engineered Oplophorus gracilirostris luciferase). The assay is described as follows: Primary Nanoluciferase (NLuc) qHTS assay for identification of artifact compounds. (AID 1845222).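 Further: NLuc secreted into diluted conditioned medium of S16 cells; 0% = DMSO and -100% = no enzyme.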 In outline:
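NLuc from S16 cell medium (1:55) plus test compounds, 15 min, room temperature. Luminescence after Nano-Glo (1:100) addition, 5 min.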

The nature of assay [8]: Primary redox qHTS assay for identification of artifact compounds. (AID 1845223).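 Further: 0% = DMSO and 100% = reference compound.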 In outline: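 Redox-cycling detection via DTT (250 uM final) oxidation coupled to Amplex Red (25 uM)/HRP (250 mU/mL) in HBSS. 15 min preincubation plus 30 min after DTT, room temperature. Ex/Em 525/598 nm; 4-parameter Hill fit against DMSO and 10 uM DA3003.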
A further assay concerns HaCat. Briefly: Cytotoxic Profiling of Annotated Libraries Using Quantitative High-Throughput Screening (AID 1296008). Further: nearly all actives have a fitted effect of over 60% in size. Further: potency means the concentration at half of the fitted maximal effect. On max response: on the % scale 0 is the no-effect control and ±100 the full control effect. To be noted: Five cell lines viability, CellTiter-Glo ATP luminescence, 48-72 h; max response: stronger effect = lower value. In outline:
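Cytotoxicity was measured as CellTiter-Glo ATP luminescence, read after 10 min at room temperature. Compound treatment of the cells lasted 48 or 72 hr at 37 degrees Celsius in a qHTS format.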

The next assay has as its system C33A. The assay is described as follows: Primary qHTS to identify gynecologic anti-cancer compounds using libraries of approved drugs and bioactive compounds (AID 1345084). Further: nearly all actives have a fitted effect of over 55% in size. Further: potency means the concentration at half of the fitted maximal effect. Conditions: Gynecologic cancer cell panel viability, ATPlite luminescence, 48 h; series mostly up to 57.5 µM. Put shortly: (§1)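 Cells, 1,000 per well, plated 16 h, then exposed 48 h at 37 C to compounds. Viability by ATPlite luminescence after 15 min at room temperature.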

The subject of the next assay is CASKI. The assay is described as above. To be noted: Gynecologic cancer cell panel viability, ATPlite luminescence, 48 h; series mostly up to 57.5 µM. Put shortly: as §1
A general note: ATP-based viability assays read luminescence as a measure of living cells.

A further assay has as its system Hek293T. The description is as above. Conditions: Gynecologic cancer cell panel viability, ATPlite luminescence, 48 h, control line for the selectivity index; series mostly up to 57.5 µM. In outline: as §1
The next assay has as its system JEG-3. Described as above. Conditions: Gynecologic cancer cell panel viability, ATPlite luminescence, 48 h; series mostly up to 57.5 µM. In outline:
as §1

Assay [9] deals with Phospholipid hydroperoxide glutathione peroxidase GPX4 (Homo sapiens) (UniProt P36969). The assay is described as follows: Primary qHTS Assay for Inhibitors of Recombinant Selenoprotein Glutathione Peroxidase 4 (GPX4) (AID 1845192). Further: nearly all actives have a fitted effect of over 65% in size. Conditions: outcome: dose series up to 50 µM unless noted. Put shortly: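 NADPH consumption followed by fluorescence at 340/450 nm, t=0 and after 15 min at room temperature. Reaction started with cumene hydroperoxide (0.5 mM final) after 30 min compound–GPX4 preincubation; final 200 nM GPX4, 100 nM GR, 1 mM GSH, 0.5 mM NADPH.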

Assay [10] is described as follows: qHTS drug screen for cell cycle checkpoint inhibitors in PARPi-resistant BRCA-mutant ovarian cancer cell lines. (AID 1963452; calls by dose curve). To be noted: PEO1/OlaR viability, CellTiter-Glo luminescence, 96 h, stronger effect = lower value. In outline:
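PEO1, PEO4 and PEO1/OlaR ovarian cancer cells, 600 per well, exposed 96 h at 37C to a dilution series. Viability read by CellTiter-Glo luminescence, normalized to DMSO and empty wells; activity summarized as Z-AUC.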

In another assay the test system is Es-2. The assay is described as follows: Primary qHTS to identify gynecologic anti-cancer compounds using libraries of approved drugs and bioactive compounds (AID 1345084). Further: nearly all actives have a fitted effect of over 55% in size. Further: potency means the concentration at half of the fitted maximal effect. Conditions: Gynecologic cancer cell panel viability, ATPlite luminescence, 48 h; series mostly up to 57.5 µM. Put shortly: as §1
A further assay deals with HeLa. The description is as above. Conditions: Gynecologic cancer cell panel viability, ATPlite luminescence, 48 h; series mostly up to 57.5 µM. In outline:
as §1

In another assay the test system is Tov-21-G. The description is as above. To be noted: Gynecologic cancer cell panel viability, ATPlite luminescence, 48 h; series mostly up to 57.5 µM. Put shortly: as §1
Another assay concerns Tov112D. The description is as above. Conditions: Gynecologic cancer cell panel viability, ATPlite luminescence, 48 h; series mostly up to 57.5 µM. In outline:
as §1

In a further assay the test system is OV90. Described as above. To be noted: Gynecologic cancer cell panel viability, ATPlite luminescence, 48 h; series mostly up to 57.5 µM. In outline: as §1
The mark [11] stands for this setting: measured here: PEO1 parental Z-AUC.

Molecules are shown by their SMILES. Results filed as inconclusive are left out. The source holds several records for some structures; these can differ, active in one and inactive in another. Activity calls are given as the source filed them. Unless noted, the call rests on the fitted dose curve; in most records, active means well fitted curve in the direction sought with a large enough effect; inconclusive means small, poorly fitted or top-dose-only effect, or another doubt; inactive means no such curve, though single readings can be large; an effect the other way counts as inactive or inconclusive.

Chain of Calcium and integrin-binding protein 1 (Homo sapiens) (Q99828 whole entry, looked up): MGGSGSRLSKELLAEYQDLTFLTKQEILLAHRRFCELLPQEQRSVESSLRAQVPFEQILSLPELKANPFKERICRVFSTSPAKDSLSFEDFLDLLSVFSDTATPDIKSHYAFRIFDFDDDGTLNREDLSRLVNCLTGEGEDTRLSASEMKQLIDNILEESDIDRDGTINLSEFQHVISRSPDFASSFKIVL
Chain of Glutathione peroxidase 1 (Homo sapiens) (P07203 whole entry, looked up): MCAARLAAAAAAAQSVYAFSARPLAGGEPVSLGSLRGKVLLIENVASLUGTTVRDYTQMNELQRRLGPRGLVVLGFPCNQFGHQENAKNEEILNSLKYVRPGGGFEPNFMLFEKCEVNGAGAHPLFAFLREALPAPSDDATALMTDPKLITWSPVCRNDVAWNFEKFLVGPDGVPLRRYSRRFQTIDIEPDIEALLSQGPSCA
Chain of Phospholipid hydroperoxide glutathione peroxidase GPX4 (Homo sapiens) (P36969 whole entry, looked up): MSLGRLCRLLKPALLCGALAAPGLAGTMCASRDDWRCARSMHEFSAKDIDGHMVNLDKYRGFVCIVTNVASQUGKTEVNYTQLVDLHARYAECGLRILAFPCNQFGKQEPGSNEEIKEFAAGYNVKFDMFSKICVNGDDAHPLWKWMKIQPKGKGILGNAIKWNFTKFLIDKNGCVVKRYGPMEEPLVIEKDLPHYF

In the case of `O=C(c1ccc(F)c(F)c1Nc1ccc(I)cc1F)N1CC(O)(C2CCCCN2)C1` (stereo unspecified), the Potency entry (in assay [1]; in assay [5]; in assay [6]; in [7]; in assay [8]; in the assay on Hek293T) was “inactive” each time. In addition, the Potency entry in the assay on JEG-3 was “inactive”. Also, the outcome in assay [2] was inactive. In addition, the Potency in [3] was 20.5 µM (active); in assay [4], 18.3 µM (active); in the assay with HaCat it was 23.1 µM (active); with C33A, 35.5 µM (active); with CASKI, 28.2 µM (active).

As to `COc1cc(-c2cc(-c3ccc(N4CCNCC4)cc3)cnc2C)cc(OC)c1OC`, the Potency entry in assay [1], in assay [5], in [9], in assay [6], in assay [7] and in assay [8] was “inactive” throughout. The Potency result in the assay on C33A, in the assay on CASKI, in the assay on Es-2, in the assay with HeLa, in the assay on Hek293T and in the assay on JEG-3 was “inactive” each time. Further, the Potency result in the assay with Tov-21-G and in the assay on Tov112D was “inactive” each time. The outcome (in [2]; in the assay on HaCat) was inactive. Further, the Potency in assay [3] was 9.34 µM (active); in [4] it was 7.42 µM (active). In addition, the Z-AUC in assay [10] was -1.12 (inactive); in [10] (setting [11]) it was -0.592; in assay [10] (measured here: PEO4 Z-AUC) it was -0.59.

Consider `CC1CCC(n2c3cnccc3c3cnc(Nc4ccc5c(n4)CCN(C(=O)CO)C5)nc32)CC1` (stereo unspecified), for which the Potency entry in assay [1], in [5], in assay [9], in assay [6], in assay [7] and in assay [8] was “inactive” in each case. Moreover, the Potency entry with C33A, in the assay with CASKI, in the assay on Es-2, in the assay on HeLa, with Hek293T and in the assay on JEG-3 was “inactive” in each case. Moreover, the Potency result in the assay on OV90, in the assay with Tov-21-G and in the assay on Tov112D was “inactive” each time. Besides, in [2], the outcome was inactive. In addition, the Potency in assay [3] is 2.59 µM (active); in [4] it was 2.31 µM (active). The activity change, negative = viability loss in [3] was -24.3% [at 9.23 µM] (inactive). For the same compound, the Z-AUC in [10] was 0.557 (inactive); in [10] (setting [11]), 1.18; in [10] (measured here: PEO4 Z-AUC), 0.34. In addition, in the assay with HaCat, the max response was -0.578% (inactive).

In the case of `C=C1CC[C@@H]2[C@](C)(CO)[C@H](O)CC[C@@]2(C)[C@@H]1C/C=C1/C(=O)OC[C@@H]1O`, the Potency entry (in [1]; in assay [9]; in [6]; in assay [8]; in the assay with Es-2; with HeLa) was “inactive” in each case. Moreover, the Potency result in the assay with JEG-3 and in the assay with OV90 was “inactive” in each case. Besides, the outcome (in assay [2]; in the assay on HaCat) was inactive.

For `CN(C)C(=O)c1cc2cnc(Nc3ccc(N4CCNCC4)cn3)nc2n1C1CCCC1`, the Potency result (in assay [1]; in assay [5]; in assay [6]; in assay [7]; in assay [8]; with C33A) was “inactive” throughout. The Potency entry in the assay on CASKI, in the assay with Es-2, in the assay with HeLa, with Hek293T, in the assay with JEG-3 and with OV90 was “inactive” throughout. For the same compound, the Potency entry in the assay with Tov-21-G and in the assay on Tov112D was “inactive” in each case. In addition, the outcome in [2] was inactive. The Potency in [3] is 4.09 µM (active); in assay [4], 5.15 µM (active). Further, the Z-AUC is 0.0269 (inactive) in assay [10], 0.759 in assay [10] (setting [11]) and 0.126 in [10] (measured here: PEO4 Z-AUC).

Regarding `COc1cc(O)ccc1OCCNCC(O)COc1cccc2[nH]c3ccccc3c12` (stereo unspecified), the Potency entry in assay [1], in assay [5], in [9], in assay [6], in assay [7] and in assay [8] was “inactive” each time. Further, the Potency result in the assay with C33A, in the assay on CASKI, with Es-2, in the assay with HeLa, in the assay with Hek293T and in the assay with JEG-3 was “inactive” each time. Also, the Potency result in the assay with OV90, in the assay with Tov-21-G and in the assay on Tov112D was “inactive” throughout. The result (in assay [2]; in the assay on HaCat) was inactive. The Potency in assay [3] and in assay [4] was 20.5 µM (active) each time.
